We go through 35 compounds from ChEMBL document CHEMBL3433997, “St. Jude Leishmania screening dataset” (2016).

Format in all cases: functional
In experiment [1] the target is Solute carrier family 2, facilitated glucose transporter member 1 (Homo sapiens) (UniProt P11166). Nature of the experiment: ST_JUDE_LEISH: Cytotoxicity at 2uM final concentration against transgenic Leishmania Mexicana promastigotes LmGLUT1 that are glucose transport deficient and complemented with the human glucose transporter GLUT1. Activity is measured by DNA content using SYBR green in vitro.

The target of experiment [2] is Hexose transporter 1 (Plasmodium falciparum) (UniProt O97467). Nature of the experiment: ST_JUDE_LEISH: Cytotoxicity at 2uM final concentration against transgenic Leishmania Mexicana promastigotes LmPfHT that are glucose transport deficient and complemented with the Plasmodium falciparum hexose transporter. Activity is measured by DNA content using SYBR green in vitro.

The target of experiment [3] is Glucose transporter (Leishmania mexicana) (UniProt O61059). Nature of the experiment: ST_JUDE_LEISH: Cytotoxicity at 2uM final concentration against transgenic Leishmania Mexicana promastigotes LmGT2 that are glucose transport deficient and complemented with the L. Mexicana glucose transporter 2. Activity is measured by DNA content using SYBR green in vitro.

Sequence of Solute carrier family 2, facilitated glucose transporter member 1 (Homo sapiens) (P11166 whole entry): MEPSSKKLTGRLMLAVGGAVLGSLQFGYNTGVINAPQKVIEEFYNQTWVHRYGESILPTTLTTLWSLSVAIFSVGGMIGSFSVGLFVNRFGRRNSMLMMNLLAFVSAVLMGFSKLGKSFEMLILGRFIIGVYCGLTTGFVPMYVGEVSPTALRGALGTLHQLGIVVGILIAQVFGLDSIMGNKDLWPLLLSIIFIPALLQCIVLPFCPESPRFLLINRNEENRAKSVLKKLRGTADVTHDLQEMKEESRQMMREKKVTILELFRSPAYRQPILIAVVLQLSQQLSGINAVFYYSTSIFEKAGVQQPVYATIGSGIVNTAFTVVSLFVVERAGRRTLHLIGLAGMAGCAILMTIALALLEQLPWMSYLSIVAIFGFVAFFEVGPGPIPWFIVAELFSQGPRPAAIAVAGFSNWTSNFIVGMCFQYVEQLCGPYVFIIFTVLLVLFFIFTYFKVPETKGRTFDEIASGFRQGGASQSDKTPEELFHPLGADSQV

`COc1ccc2nccc([C@H](O)CN3CCC(NCc4nc5cccc(F)c5[nH]4)CC3)c2c1`: the inhibition (in general, the change of the read-out against control, counted positive when it falls) in experiment [1] stood at 3.63%; in experiment [2] it was 1.1%; in experiment [3] it was 2.36%.
On to `O=C(Nc1ccsc1C(=O)NC1CCCCC1)c1ccc(F)cc1`, for which the inhibition in experiment [1] was 0.07%; in experiment [2], -1.32%; in experiment [3] it was -0.45%.
The corresponding values for `O=C(Nc1ccc(Cl)c(Cl)c1)Nc1cc(C(F)(F)F)ccc1Cl` are -0.56%, 1.37% and 1.28%.
Turning to `O=[N+]([O-])c1ccc(/C=N/O)nc1`, the inhibition in experiment [1] turned out to be 88.1%; in experiment [2], 91.2%; in experiment [3], 84.6%.
The corresponding values for `COC(=O)c1cccc(CNCc2ccc(-c3cccc(-c4nc5cccc(C)c5[nH]4)c3)cc2)c1` are -0.37%, -1.65% and -2.21%.
As for `Cc1cccc2nc(-c3ccc(-c4ccc(CN5CCCCC5)cc4)cc3)[nH]c12`, the inhibition in experiment [1] was found to be 19.2%; in experiment [2], 18.6%; in experiment [3], 10.2%.
Consider `CCCCCCN1CCN(Cc2cccc(NC(=O)c3cc4ccccc4o3)c2)CC1`, for which the results for the inhibition in experiment [1], in experiment [2] and in experiment [3] were 1.59%, 1.56% and 1.59%, respectively.
Turning to `CCC(C)NC(=O)CN1CN(c2ccccc2)C2(CCN(C(=O)c3ccc(C(C)(C)C)cc3)CC2)C1=O` (stereo not given), the values for the inhibition in experiment [1], in experiment [2] and in experiment [3] were 3.34%, 2.77% and 1.7%, respectively.
On to `Nc1c2c(nc3ccccc13)C(=Cc1ccc(O)cc1)CCC2`, for which the inhibition in experiment [1] amounted to 5.91%; in experiment [2], 8.35%; in experiment [3], 2.9%.
Consider `CCCCNCC(O)COc1ccccc1-c1ccc(N/N=C/c2cccc3ccccc23)nn1` (stereo not given), for which the inhibition in experiment [1] was determined as 3.78%; in experiment [2], 3.6%; in experiment [3], 1.78%.
`COc1cc(-c2nc(-c3ccc([N+](=O)[O-])cc3)c(-c3ccccc3)[nH]2)cc(OC)c1O`: the inhibition in experiment [1] worked out at 3.48%; in experiment [2] it was 5.84%; in experiment [3], 5.26%.
The corresponding values for `COc1cc2nc(N3CC(C)N(C(=O)Cc4ccc(-c5ccccc5)cc4)C(C)C3)nc(N)c2cc1OC` (stereo not given) are 6.24%, 5.22% and 3.8%.
Turning to `N#Cc1ccc(C=Cc2nccc3c2[nH]c2ccccc23)cc1`, the inhibition stood at 10.9% in experiment [1], 9.49% in experiment [2] and 9.13% in experiment [3].
On to `CCc1cn(C)c2c(N3CCCC3=O)cc(C(=O)N[C@@H](Cc3ccccc3)[C@H](O)CNC(C)(C)CCCC(C)C)cc12`, for which the inhibition in experiment [1] turned out to be 3.03%; in experiment [2], 4.09%; in experiment [3], 3.95%.
Consider `COc1ccc2ncc(F)c([C@H](O)CN3CCC(NCc4ccc5c(c4)NC(=O)CO5)CC3)c2c1`, for which the inhibition is 1.17% in experiment [1], 0.49% in experiment [2] and 1.56% in experiment [3].
For `CCNc1cc(C(=O)N[C@@H](Cc2ccccc2)[C@H](O)CNCCc2ccccc2)cc(N2CCCC2=O)c1`, the inhibition was 0.28% in experiment [1], 1.31% in experiment [2] and 0.88% in experiment [3].
As to `Cc1ccc(NC(=O)c2cccc(C#N)c2)cc1-c1ccc(C(=O)Nc2ccncc2)cc1`, the results for the inhibition in experiment [1], in experiment [2] and in experiment [3] were 7.71%, 9.75% and 4.44%, respectively.
On the same counts, the results for `CCc1sc(CN(CCCNc2cc(=O)c3ccccc3[nH]2)Cc2sc(CC)c(Br)c2-c2ccsc2)c(-c2ccsc2)c1Br` are 3.98%, 4.16% and 5.33%.
The corresponding values for `O=C(Nc1ccc(F)cc1)NC1CCN(c2ccnc3ccccc23)C1` (stereo not given) are 3.76%, 3.71% and 3.79%.
As for `CCN(CC)CCCCCNc1c2ccc(Cl)cc2nc2ccc(OC)cc12`, the inhibition was 2.17% in experiment [1], 1.26% in experiment [2] and 1.52% in experiment [3].
With `CC(C)Nc1nc(NCCc2c[nH]cn2)nc(Nc2ccc(Oc3ccccc3)cc2)n1`, the inhibition in experiment [1] was 2.08%; in experiment [2], 2.71%; in experiment [3] it was -1.98%.
Take `CN(C(=O)Nc1ccc(C(F)(F)F)cc1)C1CCN(CCCCCNC(=O)/C=C/c2ccc(Cl)c(Cl)c2)CC1`: the inhibition in experiment [1] is 4.18%; in experiment [2] it was 2.6%; in experiment [3] it was 0.47%.
On to `CCCCNCc1ccc(-c2nc(CN(Cc3ccc(Cl)c(Cl)c3)S(=O)(=O)c3ccc(NC(C)=O)cc3)cs2)cc1`, for which the results for the inhibition in experiment [1], in experiment [2] and in experiment [3] were 2.51%, 0.43% and 2.51%, respectively.
Turning to `N#Cc1ccc(CN2CCCN(c3ccc(NC(=O)c4ccc(F)cc4)cc3)CC2)cc1`, the inhibition was determined as 2.88% in experiment [1], 3.32% in experiment [2] and 0.81% in experiment [3].
Regarding `COc1ccccc1C(C)NCC(=O)Nc1cc(C(F)(F)F)ccc1Cl` (stereo not given), the inhibition in experiment [1] was determined as 1.79%; in experiment [2] it was 3.31%; in experiment [3] it was 0.58%.
On the same counts, the results for `O=S(=O)(ON=C1CCc2ccccc21)c1ccc(Cl)cc1` are 1.95%, -0.07% and 3.35%.
Regarding `c1cc2[nH]c(CCCCc3nc4cc(C5=N[C@H]6CCCC[C@H]6N5)ccc4[nH]3)nc2cc1C1=N[C@H]2CCCC[C@H]2N1`, the inhibition was 10.1% in experiment [1], 9.08% in experiment [2] and 8.87% in experiment [3].
Turning to `C=CCn1c(Sc2ccc(C#N)c([N+](=O)[O-])c2)nnc1-c1cc(OC)cc(OC)c1`, the values for the inhibition in experiment [1], in experiment [2] and in experiment [3] were 12.5%, 13.4% and 10.9%, respectively.
With `Clc1ccc2c(NN=Cc3ccccc3)ccnc2c1`, the inhibition in experiment [1] is 7.48%; in experiment [2], 6.89%; in experiment [3], 7.07%.
In the case of `CC1CN(c2ccc(NC(=O)c3ccsc3)cc2C(=O)N2CCN(Cc3ccc(C(C)(C)C)cc3)CC2)CC(C)O1` (stereo not given), the inhibition in experiment [1] was -1.24%; in experiment [2] it was 1.1%; in experiment [3], 0.3%.
In the case of `C#C[C@H]1O[C@@H](n2cnc3c(Nc4cc(Br)cc(C(F)(F)F)c4)ncnc32)[C@H](O)[C@@H]1O`, the inhibition was found to be 3.1% in experiment [1], 2.11% in experiment [2] and 2.53% in experiment [3].
`O=C(Nc1ccc(Cl)c(C(F)(F)F)c1)N[C@H]1CCN(CCCCCNC(=O)C2CC2c2ccc(Cl)c(Cl)c2)C1` (stereo not given in full): the inhibition in experiment [1] was -1.57%; in experiment [2], 1.02%; in experiment [3] it was -0.67%.
For `COc1cccc2cc(C(=O)N[C@@H](CC(C)C)C(=O)N[C@H](C=NN3CCCC3=O)Cc3ccccc3)oc12`, the inhibition in experiment [1] came out at 2.46%; in experiment [2], 5.52%; in experiment [3] it was 2.7%.
`CCCNCc1ccc(-c2ccc(CN(Cc3cnc(C)cn3)C(=O)/C=C/c3ccccc3C)cc2)nc1`: the inhibition in experiment [1] was found to be 2.17%; in experiment [2], 0.74%; in experiment [3] it was 0.97%.
In the case of `COc1ccc(/C=C/C(=O)NCCCCCN2CCC(c3c[nH]c4ccccc34)CC2)cc1O`, the inhibition was found to be 12.1% in experiment [1], 9.97% in experiment [2] and 7.57% in experiment [3].
